± gives the standard deviation of the averaged measurements.
Experiments:
Details in all cases: concentration: 10 µM; 24 h
HCC1569 [1] = assay: cell number relative to DMSO (% of DMSO); higher = more cells (less growth inhibition / toxicity)
Method in brief: (§1)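 HCC1569 and TDF cells were seeded at 800 per well in 384-well plates in RPMI with 10% FBS and treated with compounds at 10 µM for 24 h at 37 °C, in triplicate. After fixation in 3.7% formaldehyde, cells were stained with a rabbit anti-H1.0 antibody, an AlexaFluor 647 secondary and DAPI, and six fields per well were imaged at ×10. H1.0 nuclear intensity or cell number is given as percent of the plate control, using the median of replicates, with HCC1569 values smoothed for positional effects.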

TDF [2] = assay: as above
Method in brief: as §1

TDF [3] = assay: H1.0 immunofluorescence intensity relative to DMSO (% of DMSO); higher = stronger H1.0 induction, active = 120 or more
Method in brief: as §1

HCC1569 [4] = assay: H1.0 immunofluorescence intensity relative to DMSO (% of DMSO); higher = stronger H1.0 induction, active = 140 or more
Method in brief: as §1
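Throughout, for H1.0 immunofluorescence intensity relative to DMSO: TDF is a line of transformed human dermal fibroblasts of mesenchymal origin.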
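Throughout, for cell number relative to DMSO: TDF denotes transformed human dermal fibroblasts of mesenchymal origin.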

Compound | cell number (HCC1569 [1]) | cell number (TDF [2]) | H1.0 immunofluorescence intensity (TDF [3]) | H1.0 immunofluorescence intensity (HCC1569 [4])
COc1ccc(-c2cc(=O)c3c(O)cc(O)cc3o2)cc1 [Acacetine] | 98.4 | 95.3 | 100 (inactive) | 90.7 (inactive)
COC(=O)C=Cc1cc(O)ccc1O [2,5-Dihydroxycinnamic acid methyl ester] | 104 | 103 | 91.7 (inactive) | 93.6 (inactive)
Cl.c1ccc(C2CN3CCSC3=N2)cc1 (stereo not given) [Tetramisole hydrochloride] | 99.8 | 114 | 91.7 (inactive) | 105 (inactive)
OC1C=CC(Br)C(O)C1O (mixture of isomers) [6-Bromo-4-cyclohexene-1,2,3-triol Mixed Isomers] | 99.9 | 105 | 97.5 (inactive) | 112 (inactive)
COc1ccc2c(c1)c(CC(=O)N1CCOCC1)c(C)n2C(=O)c1ccc(Cl)cc1 [Indomethacin morpholinylamide] | 105 | 100 | 90.6 (inactive) | 85.5 (inactive)
CCCCCCCCC=CCCCCCCCCC(=O)O [10(E)-Nonadecenoic acid] | 96.1 | 98.8 | 97.4 (inactive) | 101 (inactive)
CCOC(=O)C1=C(COCCN)NC(C)=C(C(=O)OC)C1c1ccccc1Cl (stereo not given) [Amlodipine] | 98.4 | 106 | 93.5 (inactive) | 106 (inactive)
CC1CCC2(OC1)OC1CC3C4CCC5CC(O)CCC5(C)C4CCC3(C)C1C2C (stereo not given) [Sarsasapogenin] | 100 | 105 | 106 (inactive) | 107 (inactive)
O=c1cc(N2CCOCC2)oc2c1ccc1ccccc12 [DNA-PK Inhibitor II] | 98.1 | 97.4 | 92.5 (inactive) | 112 (inactive)
CC(C)(C)c1ccc(C(O)CCCN2CCC(C(O)(c3ccccc3)c3ccccc3)CC2)cc1 (stereo not given) [Terfenadine] | 92.7 ± 3.6 | 97.9 ± 12 | 107 (inactive) | 126 (inactive)
Cc1ccc(S(=O)(=O)NC(=O)NN2CCCCCC2)cc1 [Tolazamide] | 101.3 ± 0.45 | 111.1 ± 0.38 | 93.2 (inactive) | 102 (inactive)
CCCCCC1OC1CC=CCC=CCC=CCCCC(=O)O (stereo not given) [14,15-Epoxyeicosatrienoic acid] | 103 | 112 | 103 (inactive) | 94.8 (inactive)
CN1C(C(=O)Nc2ccccn2)=C(O)c2ccccc2S1(=O)=O [Piroxicam] | 102 ± 2.1 | 107 ± 3.5 | 96.9 (inactive) | 98.2 (inactive)
Cl.NCCNC(=O)c1ncsc1-c1cccc(F)c1 [Ro 41-1049 hydrochloride] | 97.5 | 90.9 | 97.4 (inactive) | 104 (inactive)
CC1=CCC(C)(C)C=CC(=O)C(C)=CCC1 [Zerumbone] | 87.7 | 89.7 | 104 (inactive) | 121 (inactive)
CCCCCC(=O)CCC1C(O)CC(O)C1CC=CCCCC(=O)O (stereo not given) [13,14-Dihydro-15-keto-prostaglandin F2a] | 99.9 | 94 | 90.1 (inactive) | 98.2 (inactive)
CCOP(=O)(OCC)C(=Cc1cc(C(C)(C)C)c(O)c(C(C)(C)C)c1)P(=O)(OCC)OCC | 90.7 | 101 | 93.9 (inactive) | 124 (inactive)
CC(C)(C)NCC(O)COc1cccc2[nH]c(=O)[nH]c12.Cl (racemic) | 97.7 | 110 | 93.5 (inactive) | 97.9 (inactive)
CCc1ccc(CCOc2ccc(CC3SC(=O)NC3=O)cc2)nc1 (stereo not given) [Pioglitazone] | 102 | 105 | 94.2 (inactive) | 102 (inactive)
COC1=CC(C)C2CC3OC(=O)CC4C(C)=C(OC)C(=O)C(C2(C)C1=O)C34C (stereo not given) [Quassin] | 101 | 89.6 | 96.8 (inactive) | 94.8 (inactive)
Cc1nc2ccc(Oc3ccc(F)cc3)cc2c(=O)n1C[C@H]1CCCN(C(C)C)C1.Cl | 94.1 | 105 | 117 (inactive) | 102 (inactive)
O.O.O=c1c(O)c(-c2ccc(O)c(O)c2)oc2cc(O)cc(O)c12 | 90.7 | 89.7 | 101 (inactive) | 116 (inactive)
CNC1(C)C2CCC(C2)C1(C)C (stereo not given) [Mecamylamine] | 101 | 106 | 83.3 (inactive) | 107 (inactive)
Cl.OCC1NCC(O)C(O)C1O (stereo not given) [1-Deoxynojirimycin hydrochloride] | 97.8 | 106 | 85.2 (inactive) | 91.8 (inactive)
CN(C)CC=C(c1ccc(Br)cc1)c1cccnc1.Cl.Cl [Zimelidine dihydrochloride] | 99 | 86.6 | 107 (inactive) | 116 (inactive)

— the supplement of paper PMC7156485
